In the library only some 2.9% were active in any assay of this set; here they are far more common.
PAFAH2 inh: PAFAH2 (human) inhibition; Q99487; recombinant PAFAH2, FP-rhodamine activity probe, fluorescence polarization; inhibition, % at 3.39 µM; 340,000 tested, 0.99% active; AID 492956;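 active = inhibition above the mean over all tested compounds plus 3 SD, cut at about 30% in these data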;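 note: inhibitors block probe labeling of enzyme so polarization drops; 0% = enzyme with DMSO and 100% = wells lacking PAFAH2 protein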
PAFAH1B3 inh: inhibitors of human PAFAH1B3; Q15102; recombinant PAFAH1B3, FP-rhodamine probe, fluorescence polarization; inhibition, % at 3.39 µM; 340,000 tested, 0.28% active; AID 492972;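 active = inhibition above the screen-wide average of all tested compounds plus 3 SD, cut at about 25% in these data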;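 note: 0% = enzyme with DMSO only and 100% = wells lacking PAFAH1B3 protein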
Target sequence (Q15102 whole entry, looked up): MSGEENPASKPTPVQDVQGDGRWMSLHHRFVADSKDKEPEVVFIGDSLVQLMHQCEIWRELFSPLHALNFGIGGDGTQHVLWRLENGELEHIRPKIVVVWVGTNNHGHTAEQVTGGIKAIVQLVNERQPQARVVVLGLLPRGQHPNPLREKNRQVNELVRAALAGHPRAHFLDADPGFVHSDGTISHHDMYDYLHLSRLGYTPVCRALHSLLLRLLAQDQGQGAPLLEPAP
pPAFAH inh: inhibitors of human plasma PAF acetylhydrolase (pPAFAH). inhibition, % at 3.39 µM. recombinant pPAFAH, FP-rhodamine probe fluorescence polarization. Q13093. 330,000 tested, 1.5% active;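 active = inhibition above the mean inhibition across the screen plus 3 SD, cut at about 25% in these data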;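 note: inhibitors block binding of the rhodamine activity-based probe so polarization drops; 0% = enzyme with DMSO and 100% = wells lacking pPAFAH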
PAFAH1B2 FP inh: blocks human PAF acetylhydrolase 1b catalytic subunit 2. P68402. recombinant PAFAH1B2, FP-rhodamine activity probe, fluorescence polarization. inhibition, % at 3.39 µM. 340,000 tested, 1.2% active. AID 492953;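 active = inhibition above the mean of all tested compounds plus 3 SD, cut at about 24% in these data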;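 note: 0% = enzyme with DMSO and 100% = wells lacking PAFAH1B2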
Fam108B inh: Fam108B inhibition, counter-screen for RBBP9 inhibitors | recombinant Fam108B, FP-Rh probe fluorescence polarization | inhibition, % at 9.51 µM | 300,000 tested, 0.33% active | AID 1947;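 active = inhibition above the screen mean inhibition plus 3 SD, computed separately per campaign, cut at about 18% in these data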;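 note: inhibitors lower polarization as less probe binds the enzyme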
PME-1 primary: PME-1 (human) inhibition | Q9Y570 | recombinant PME-1, FP-Rh probe fluorescence polarization | inhibition, % at 5.9 µM | 320,000 tested, 0.53% active | AID 2130;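 active = inhibition above the campaign mean of all compounds plus 3 SD, cut at about 26% in these data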;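 note: competitive labeling of PME-1 active site by serine hydrolase directed probe; 0% = PME-1 with DMSO and 100% = wells lacking PME-1 enzyme; inhibitors block probe labeling so polarization falls and inhibition rises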
Target sequence (Q9Y570 whole entry, looked up): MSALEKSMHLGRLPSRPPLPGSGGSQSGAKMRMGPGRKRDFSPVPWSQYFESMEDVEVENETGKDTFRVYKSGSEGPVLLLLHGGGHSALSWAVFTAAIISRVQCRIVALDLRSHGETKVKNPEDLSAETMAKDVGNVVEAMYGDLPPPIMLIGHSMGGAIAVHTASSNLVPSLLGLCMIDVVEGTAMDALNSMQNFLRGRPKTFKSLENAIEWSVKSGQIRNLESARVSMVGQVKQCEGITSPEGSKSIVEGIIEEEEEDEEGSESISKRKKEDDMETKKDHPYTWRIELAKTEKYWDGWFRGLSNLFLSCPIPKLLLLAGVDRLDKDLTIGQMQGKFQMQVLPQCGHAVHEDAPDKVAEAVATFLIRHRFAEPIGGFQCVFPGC
* marks the source's active call; other numbers are inactive results.

`Cc1ccc(C(=O)/C=C/c2cc(Br)cc(Br)c2O)o1` gave PAFAH2 inh 34*, PAFAH1B3 inh 3, pPAFAH inh 31*, PAFAH1B2 FP inh 2, Fam108B inh 5 and PME-1 primary -4.
`CCOC(=O)CSc1ccc(S(=O)(=O)N2CCC(C)CC2)cc1[N+](=O)[O-]` gave PAFAH2 inh 0, PAFAH1B3 inh 10, pPAFAH inh 4, PAFAH1B2 FP inh 26*, Fam108B inh 3 and PME-1 primary -1.
`Cc1ccc(C(=O)NCc2ccco2)cc1S(=O)(=O)Nc1cccc(C)c1C` gave PAFAH2 inh 3, PAFAH1B3 inh 5, pPAFAH inh 33*, PAFAH1B2 FP inh 5, Fam108B inh 1 and PME-1 primary 9.
For CCOc1cc(CNc2ccc(N3CCCC3)cc2)cc(Cl)c1OC the results were PAFAH2 inh 13, PAFAH1B3 inh 3, pPAFAH inh 23, PAFAH1B2 FP inh 1, Fam108B inh 12 and PME-1 primary 8.
COc1ccc(Nc2cnn(-c3nc4ccccc4s3)c(=O)c2Cl)cc1 was read as PAFAH2 inh -12, PAFAH1B3 inh 3, pPAFAH inh 2, PAFAH1B2 FP inh 1, Fam108B inh 2 and PME-1 primary 29*.
`COc1ccc(CCNC(=O)CN(c2ccc(OC)c(OC)c2)S(=O)(=O)c2ccccc2)cc1OC` gave PAFAH2 inh 0, PAFAH1B3 inh 12, pPAFAH inh 4, PAFAH1B2 FP inh -9, Fam108B inh 4 and PME-1 primary 10.
Cc1ccc(-c2nn(-c3ccc(F)cc3)cc2C(=O)N2CCN(C3CCS(=O)(=O)C3)CC2)cc1 (stereo not given) was read as PAFAH2 inh -6, PAFAH1B3 inh 3, pPAFAH inh 8, PAFAH1B2 FP inh -2 and PME-1 primary 21.
For O=C(COC(=O)c1ccc(Br)o1)Nc1ncc([N+](=O)[O-])s1 the results were PAFAH2 inh 25, PAFAH1B3 inh 17, pPAFAH inh 27*, PAFAH1B2 FP inh 6 and PME-1 primary 6.
Screening O=C(COC(=O)COc1ccccc1)NC12CC3CC(CC(C3)C1)C2 returned PAFAH2 inh 2, PAFAH1B3 inh -2, pPAFAH inh 13, PAFAH1B2 FP inh 25* and PME-1 primary 6.
For O=c1[nH]c(SCc2ccc(Cl)cc2)nc2c1CCC2 the results were PAFAH2 inh 8, PAFAH1B3 inh 9, pPAFAH inh 26*, PAFAH1B2 FP inh 52*, Fam108B inh -1 and PME-1 primary -5.
`O=S(=O)(c1cccs1)N1CCC(CO)(Cc2ccc(Cl)cc2)CC1` gave PAFAH2 inh 4, PAFAH1B3 inh 4, pPAFAH inh -1, PAFAH1B2 FP inh 23, Fam108B inh -3 and PME-1 primary 1.
`CC(C)(C)Cc1nnc(NS(=O)(=O)c2ccc(F)cc2)s1` gave PAFAH2 inh 4, PAFAH1B3 inh 9, pPAFAH inh 9, PAFAH1B2 FP inh 31*, Fam108B inh 4 and PME-1 primary -1.
`Cc1ccc(S(=O)(=O)n2ccc3c(OCCOCCSCC(NC(=O)OC(C)(C)C)C(=O)O)cccc32)cc1` (stereo not given) gave PAFAH2 inh 1, PAFAH1B3 inh 2, pPAFAH inh 15, PAFAH1B2 FP inh 81*, Fam108B inh -10 and PME-1 primary -2.
Nc1nonc1C(=O)NCCN=Cc1ccccc1O was read as PAFAH2 inh 2, PAFAH1B3 inh 5, pPAFAH inh 0, PAFAH1B2 FP inh 0, Fam108B inh -5 and PME-1 primary -3.
Cc1noc(C)c1-c1ccc2ncnc(NCC3CCCCN3C)c2c1 (stereo not given) was read as PAFAH2 inh 5, PAFAH1B3 inh 13, pPAFAH inh 0, PAFAH1B2 FP inh -5 and PME-1 primary -6.
For CCc1ccccc1N1CSC2=C(C#N)C(c3cc(OC)c(OC)cc3OC)CC(=O)N2C1 (stereo not given) the results were PAFAH2 inh 8, PAFAH1B3 inh 8, pPAFAH inh 25*, PAFAH1B2 FP inh 2, Fam108B inh 3 and PME-1 primary -2.
`O=C(COC(=O)c1cncc(Br)c1)NC12CC3CC(CC(C3)C1)C2` gave pPAFAH inh -3.
CC(C)N(C(=O)[C@H]1C[C@H](CC(=O)NCCCN(C)C)C(=O)N2CCc3c([nH]c4cc(CCC(=O)N(C)C)ccc34)[C@]12C)C(C)C was read as PAFAH2 inh -2, PAFAH1B3 inh 0, pPAFAH inh 3 and PAFAH1B2 FP inh -1.
CN1Cc2c(N3CCOCC3)nc3sc(C(=O)c4ccc(Br)cc4)c(N)c3c2CC1(C)C was read as pPAFAH inh 30*, Fam108B inh 7 and PME-1 primary -3.
COC(=O)C(NC(=O)CNS(=O)(=O)c1ccc(Br)cc1)c1ccccc1 (stereo not given) was read as PAFAH2 inh 3, PAFAH1B3 inh 1, pPAFAH inh -2, PAFAH1B2 FP inh 11, Fam108B inh 1 and PME-1 primary 0.
`O=C(CCC(=O)N1CCSc2ccccc21)NCc1ccc(Cl)cc1` gave PAFAH2 inh 9, PAFAH1B3 inh -3, pPAFAH inh 0, PAFAH1B2 FP inh 25*, Fam108B inh -2 and PME-1 primary 0.
For COc1cc(/C=N/n2cnnc2)ccc1OCCSc1ccc(C)cc1 the results were PAFAH2 inh 0, PAFAH1B3 inh 1, pPAFAH inh 11, PAFAH1B2 FP inh 24*, Fam108B inh -4 and PME-1 primary -5.
Cc1cc(C(=O)OCC(=O)NC(C)C)c(C)o1 was read as PAFAH2 inh 10, PAFAH1B3 inh -3, pPAFAH inh -5, PAFAH1B2 FP inh 6, Fam108B inh 3 and PME-1 primary -3.
Screening COC(=O)c1cc(OC)c(OC)cc1NC(=S)Nc1cccc(Cl)c1 returned PAFAH2 inh -3, PAFAH1B3 inh 2, pPAFAH inh 3, PAFAH1B2 FP inh -2, Fam108B inh 5 and PME-1 primary 5.
CC(C)NC(=O)c1onc(CSc2nc3ccccc3[nH]2)c1C(=O)NC(C)C was read as PAFAH2 inh -4, PAFAH1B3 inh 7, pPAFAH inh 0, PAFAH1B2 FP inh 4, Fam108B inh -4 and PME-1 primary -6.
`C[n+]1cccc(C(=O)Nc2ccccc2)c1` gave PAFAH2 inh 3, PAFAH1B3 inh 5, pPAFAH inh 0, PAFAH1B2 FP inh 8, Fam108B inh -3 and PME-1 primary 5.
Screening COc1ccc(NC(=O)N(C)C[C@@H]2Oc3ccc(NC(=O)NC(C)C)cc3CC(=O)N([C@H](C)CO)C[C@@H]2C)cc1 returned PAFAH2 inh 5, PAFAH1B3 inh -2, pPAFAH inh 8 and PAFAH1B2 FP inh -2.
Screening Cc1c(NC(=O)C(c2ccccc2)c2ccccc2)cccc1C(=O)O returned PAFAH2 inh 2, PAFAH1B3 inh 2, pPAFAH inh 1, PAFAH1B2 FP inh 5, Fam108B inh -4 and PME-1 primary -8.

Source: PubChem BioAssay
